RXFP1 ag: agonists of human relaxin receptor RXFP1; HEK293T-RXFP1 cAMP TR-FRET, 30 min; response scale: percent of porcine relaxin response, buffer zero; Potency, µM (series often up to 57.5 µM), for inactives: at the top dose activation, usual class: activators; 370,000 tested, 0.3% active; AID 2676; active = well fitted activation curve with a large enough effect; inconclusive = small, poorly fitted or top-dose-only effect; also: potency is read from the fitted curve at half-maximal effect; nearly all actives have a fitted effect of over 60% in size
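cAMP rise read by TR-FRET after 30 min, 37C compound exposure (up to 58 uM) in RXFP1-transfected HEK293 cells with Ro 20174 present. EC50 from Hill-equation fits, with 29 nM porcine relaxin as 100% and buffer as basal.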
RXFP1 antagonist: blocks the human relaxin receptor RXFP1. Q9HBX9. HEK293-RXFP1, relaxin-stimulated cAMP HTRF, 30 min; active compounds read low. activity change, negative = inhibition, % at 57.5 µM. 350,000 tested, 0.59% active. AID 1259400;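 active = activity change of -60% or lower, but not beyond a set lower limit; inconclusive = change between -60% and -40%, or beyond the set limit; inactive = change above -40%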
hERG WT inh: inhibitors of human wildtype KCNH2 potassium channel. Q12809. U2OS, BacMam KCNH2, thallium flux FluxOr; active compounds read low. activity change, % at 1.84 µM. 340,000 tested, 0.37% active;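 active = maximum activity change below -70%; inconclusive = maximum activity change between -70% and -50%; inactive = maximum activity change above -50%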
Target sequence (Q12809 whole entry, looked up): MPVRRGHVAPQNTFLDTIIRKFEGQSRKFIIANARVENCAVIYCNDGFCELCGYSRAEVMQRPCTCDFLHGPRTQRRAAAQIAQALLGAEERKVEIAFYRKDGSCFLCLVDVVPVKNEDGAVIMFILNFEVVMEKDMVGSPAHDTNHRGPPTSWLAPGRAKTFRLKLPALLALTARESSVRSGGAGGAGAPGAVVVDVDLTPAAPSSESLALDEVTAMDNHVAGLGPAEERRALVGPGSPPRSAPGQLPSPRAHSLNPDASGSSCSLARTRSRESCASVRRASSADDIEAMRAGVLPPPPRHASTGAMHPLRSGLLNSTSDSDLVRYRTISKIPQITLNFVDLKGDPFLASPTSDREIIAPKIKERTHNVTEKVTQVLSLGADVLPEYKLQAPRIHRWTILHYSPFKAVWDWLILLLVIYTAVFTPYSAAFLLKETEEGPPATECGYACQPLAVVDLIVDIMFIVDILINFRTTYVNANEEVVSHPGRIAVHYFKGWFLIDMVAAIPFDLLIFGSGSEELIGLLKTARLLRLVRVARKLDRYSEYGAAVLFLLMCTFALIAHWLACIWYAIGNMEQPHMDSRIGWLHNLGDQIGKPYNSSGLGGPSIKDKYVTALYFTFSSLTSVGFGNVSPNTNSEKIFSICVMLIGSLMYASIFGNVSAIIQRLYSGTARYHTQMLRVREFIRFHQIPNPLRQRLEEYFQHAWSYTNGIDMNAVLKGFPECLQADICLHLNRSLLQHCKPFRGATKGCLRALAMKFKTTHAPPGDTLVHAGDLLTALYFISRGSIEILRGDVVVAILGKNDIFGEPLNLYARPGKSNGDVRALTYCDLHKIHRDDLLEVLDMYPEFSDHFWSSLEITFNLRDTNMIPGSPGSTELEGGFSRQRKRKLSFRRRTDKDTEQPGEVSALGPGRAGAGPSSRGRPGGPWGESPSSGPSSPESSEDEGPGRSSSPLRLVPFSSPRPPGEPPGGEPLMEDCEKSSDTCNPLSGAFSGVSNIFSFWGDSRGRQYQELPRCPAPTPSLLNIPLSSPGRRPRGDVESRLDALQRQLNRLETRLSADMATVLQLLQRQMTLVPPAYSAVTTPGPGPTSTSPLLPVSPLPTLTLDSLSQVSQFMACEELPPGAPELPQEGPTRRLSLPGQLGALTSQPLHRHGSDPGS
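U2OS cells transduced with wild-type KCNH2 virus are loaded with FluxOr dye for 45 min, and thallium flux is measured in kinetic reads before and after stimulation buffer. Rate constants are normalized to DMSO controls.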
KCNH2 3.1 inh: KCNH2 3.1 (human) potassium channel inhibition. activity change, % (tested at about 1.8 µM). U2OS KCNH2 3.1, thallium flux FluxOr; active compounds read low. 340,000 tested, 0.95% active;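 active = maximum activity change below -70%; inconclusive = maximum activity change from -70% to -50%; inactive = maximum activity change above -50%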;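 also: thallium influx rate constant from kinetic fluorescence after stimulation buffer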
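Kinetic fluorescence (2 min after stimulation buffer) measures Tl+ influx through KCNH2 3.1 expressed by viral transduction in U2OS cells; the rate constant is normalized against DMSO controls serving as positive and negative references.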
Akt phos inh: blocks phosphorylation of Akt; Neuro2A IGF-stimulated pAkt S473 HTRF, 20 min; active compounds read low; activity change, % for hits at 50 µM; 360,000 tested, 0.32% active; AID 651550; in the data active = activity change below about -80%; inconclusive = mostly about -51% to -80%
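Neuro2A cells in DMEM with 0.5% FBS, overnight at 37 deg C, given compound at single 50 µM final, then IGF (6 nM final) for 20 min at 37 deg C. Lysed; phospho-Akt Ser473 by HTRF after 24 h, 665/615 ratio.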
* = called active by the depositor. Most compounds without a hit are left out; they make up all but 1.7% or so of the library. % is scaled to controls: 0 for no effect and ±100 for the full control effect.

Screening CN(C)CCCNC(=O)C[C@H]1C[C@H](C(=O)N2CCCCC2)[C@@]2(CCc3ccccc3)c3[nH]c4ccc(Cl)cc4c3CCN2C1=O returned hERG WT inh -120*, KCNH2 3.1 inh -47 and Akt phos inh inactive.
For CCn1c(SCC(=O)NC2CC2)nnc1-c1cccs1 the results were RXFP1 ag 2%, RXFP1 antagonist 0, hERG WT inh 3, KCNH2 3.1 inh 3 and Akt phos inh inactive.
`COc1ccccc1CNCC(=O)NCc1ccc(C)cc1` gave RXFP1 ag -1%, RXFP1 antagonist 3, hERG WT inh -2, KCNH2 3.1 inh -71* and Akt phos inh inactive.
For O=C1CCc2cc(S(=O)(=O)NC(C(=O)N3CCN(c4ccccn4)CC3)c3ccccc3)ccc2N1 (stereo not drawn) the results were RXFP1 ag -1%, RXFP1 antagonist 1, hERG WT inh -117*, KCNH2 3.1 inh -8 and Akt phos inh inactive.
Screening NS(=O)(=O)c1ccc(N2CCN(S(=O)(=O)Cc3ccccc3)CC2)nc1 returned RXFP1 antagonist -6, hERG WT inh -5, KCNH2 3.1 inh 16 and Akt phos inh inactive.
Screening O=C(Nc1cccc2ccccc12)/C(=C/c1cccc([N+](=O)[O-])c1)NC(=O)c1cccs1 returned RXFP1 ag 1%, RXFP1 antagonist -11, hERG WT inh -15, KCNH2 3.1 inh -89* and Akt phos inh inactive.
Screening O=C(NCc1cccnc1)c1cc(C2CCCN(S(=O)(=O)c3cccc4cccnc34)C2)on1 (stereo not drawn) returned Akt phos inh inactive.
For CC(=O)Nc1ccc(C=CC=Cc2cccc([N+](=O)[O-])c2)cc1 the results were RXFP1 antagonist -61*, hERG WT inh 0, KCNH2 3.1 inh 9 and Akt phos inh inactive.
N#CC1=C(N)OC2=C(CC/C2=C\c2ccccc2)C1c1ccccc1 (stereo not drawn) was read as RXFP1 ag -2%, RXFP1 antagonist -21, hERG WT inh -73*, KCNH2 3.1 inh -46 and Akt phos inh inactive.
`COc1ccc(-n2c3c(c(=O)[nH]c2=O)C(NS(=O)(=O)c2ccc(Cl)cc2)(C(F)(F)F)C(=O)N3)cc1` (stereo not drawn) gave RXFP1 ag 3%, RXFP1 antagonist -15, hERG WT inh -98*, KCNH2 3.1 inh 12 and Akt phos inh inactive.
For O=C(CCNC(=O)C1CCN(S(=O)(=O)c2ccc(F)cc2)CC1)NCc1ccc(Cl)cc1 the results were RXFP1 ag 0%, RXFP1 antagonist 11, hERG WT inh -22, KCNH2 3.1 inh -113* and Akt phos inh inactive.
For CC(=O)Nc1ccc(OCC(O)CN2CCN(c3cccc(Cl)c3)CC2)cc1 (stereo not drawn) the results were RXFP1 ag 0%, RXFP1 antagonist -2, hERG WT inh 9, KCNH2 3.1 inh 0 and Akt phos inh inactive.
COc1cc(/C=C2\COC/C(=C\c3cc(OC)c(OC)c(OC)c3)C2=O)cc(OC)c1OC was read as RXFP1 ag 14%, RXFP1 antagonist -63*, hERG WT inh 3, KCNH2 3.1 inh 11 and Akt phos inh inactive.
N#C/C(=C/c1ccc(Br)s1)C(=O)NCCc1c[nH]c2ccccc12 was read as RXFP1 ag 1%, RXFP1 antagonist 13, hERG WT inh -74*, KCNH2 3.1 inh -7 and Akt phos inh inactive.
`CS(=O)(=O)c1ccc(C(=O)OCC(=O)NCc2cccs2)cc1[N+](=O)[O-]` gave RXFP1 antagonist -101*, hERG WT inh -8, KCNH2 3.1 inh -13 and Akt phos inh inactive.
Screening O=C1CC(c2nc3ccccc3n2CCC2CCCCC2)CN1c1ccccc1Cl (stereo not drawn) returned RXFP1 ag 0% and RXFP1 antagonist -17.
Screening c1ccc(Cn2nnc3c(N4CCOCC4)ncnc32)cc1 returned RXFP1 ag -1%, hERG WT inh 0, KCNH2 3.1 inh 8 and Akt phos inh inactive.
`COc1ccccc1N1CCN(C(=O)C2CC(=O)N(c3ccccc3)C2)CC1` (stereo not drawn) gave RXFP1 ag -4%, RXFP1 antagonist -4, hERG WT inh -3, KCNH2 3.1 inh 6 and Akt phos inh inactive.
CN1C(=O)C(=O)/C(=C(/O)c2ccccc2)C1c1ccc(Br)cc1 (stereo not drawn) was read as RXFP1 ag 1%, RXFP1 antagonist 3, hERG WT inh -1, KCNH2 3.1 inh 8 and Akt phos inh inactive.
Screening CCOC(=O)CSc1nnc2n(-c3ccccc3)c(=O)c3c4c(sc3n12)CC(C(C)(C)C)CC4 (stereo not drawn) returned RXFP1 ag 4% and RXFP1 antagonist -69*.
For CCOC(=O)C1(Cc2cccc(F)c2)CCN(Cc2cnc(C)s2)CC1 the results were RXFP1 ag -1%, RXFP1 antagonist -5, hERG WT inh -2, KCNH2 3.1 inh -1 and Akt phos inh inactive.
`Cc1ccc(C)c(C(=O)NCCN(C)C)c1` gave RXFP1 ag 1%, RXFP1 antagonist 7, hERG WT inh -6, KCNH2 3.1 inh 3 and Akt phos inh -110%*.
`Cc1ccn2c(NCc3ccc4c(c3)OCO4)c(-c3ccc(O)cc3)nc2c1` gave RXFP1 ag 4%, RXFP1 antagonist -1, hERG WT inh -12, KCNH2 3.1 inh -75* and Akt phos inh inactive.
Screening O=C(/C=C/c1cn(CC(O)CN2CCCCCC2)c2ccccc12)c1cccs1 (stereo not drawn) returned RXFP1 ag 4%, RXFP1 antagonist -17, hERG WT inh -1, KCNH2 3.1 inh -86* and Akt phos inh inactive.
For COc1cc(NC(=O)CN2CCN(CC(=O)Nc3ccc(F)cc3)CC2)cc(OC)c1 the results were RXFP1 ag -2% and RXFP1 antagonist 6.
Screening CN(CCO)C(=O)c1ccc(-c2nn(C)c(=O)c3ccccc23)cc1 returned RXFP1 ag 3%, RXFP1 antagonist -19, hERG WT inh -3, KCNH2 3.1 inh -6 and Akt phos inh inactive.
For O=C(O)c1cccc(COc2ccc(CO)cc2Cl)c1 the results were RXFP1 ag 1%, RXFP1 antagonist -18, hERG WT inh -2, KCNH2 3.1 inh 4 and Akt phos inh inactive.
`COc1cc(OC)c(OC)cc1/C=N/NC(=O)c1cc(-c2cccn2C)n[nH]1` gave RXFP1 ag 0%, RXFP1 antagonist -9, hERG WT inh 0 and KCNH2 3.1 inh -3.
For CC(C)Oc1ccc(C(CCN)C2CCCCC2)cc1 (stereo not drawn) the results were RXFP1 ag 0%, RXFP1 antagonist -75*, hERG WT inh 5, KCNH2 3.1 inh -17 and Akt phos inh inactive.
For COc1ccc(-n2nc3c(c2NC(=O)COc2ccccc2)CS(=O)C3)cc1 (stereo not drawn) the results were RXFP1 ag 2%, RXFP1 antagonist -1, hERG WT inh 25 and Akt phos inh inactive.
NC(=O)c1cccn1Cc1ccccc1Cl was read as RXFP1 ag -1%, RXFP1 antagonist -32, hERG WT inh -301*, KCNH2 3.1 inh 2 and Akt phos inh inconclusive.
